Assay results as given in PubChem BioAssay AID1159580 (chemical genetic matrix, 2015).
The campaign covered roughly 5,500 compounds. About 2,000 (36%) were called active. Inconclusive results (about 18%) are left out. No stated cut-off is given here; in the data, active means normalized growth mostly below about 0.91 (no sharp cut-off); inconclusive means no clear call, values can overlap the other calls; inactive means mostly above about 0.92. The list shows a part of the results.

Assay: chemical genetic growth profiling, strain panel (AID 1159580);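 further: tested at 20 µM; growth read once vehicle control cultures reached saturation at 30 °C; 1 = growth at the plate median or of vehicle wells; lower values mean less growth of the strain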
Settings: S. cerevisiae deletion strains, growth OD
[1] = locus YHR030C, strain SLT2, active compounds read low
[2] = locus YHR079C, strain IRE1, active compounds read low
[3] = locus YJL095W, strain BCK1, active compounds read low
[4] = locus YJR066W, strain TOR1, active compounds read low
[5] = locus YLR113W, strain HOG1, active compounds read low
[6] = locus YNL183C, strain NPR1, active compounds read low
[7] = locus YOR231W, strain MKK1, active compounds read low
[8] = locus YPL256C, strain CLN2, active compounds read low

Measured: normalized growth

NC(=O)C1(N2CCCCC2)CCN(CCCC(=O)c2ccc(F)cc2)CC1
inactive: [1] 1.04 | [2] 1.02 | [3] 0.99 | [4] 0.968 | [5] 0.981 | [6] 0.959 | [7] 1.01 | [8] 0.988

O=C1CC2(CCCC2)CC(=O)N1CCCCN1CCN(c2ncccn2)CC1
inactive: locus YAL021C, strain ccr4, active compounds read low 0.985 | locus YAL026C, strain drs2, active compounds read low 1.03 | locus YAL030W, strain snc1, active compounds read low 0.998 | locus YAL040C, strain CLN3, active compounds read low 0.987 | locus YBL061C, strain skt5, active compounds read low 0.995 | locus YBR009C, strain hhf1, active compounds read low 0.989 | locus YBR023C, strain chs3, active compounds read low 0.996 | locus YBR171W, strain sec66, active compounds read low 1.01 | locus YBR231C, strain swc5, active compounds read low 0.993 | locus YBR279W, strain paf1, active compounds read low 0.999 | locus YCL011C, strain gbp2, active compounds read low 1 | locus YCL016C, strain dcc1, active compounds read low 1 | locus YCL061C, strain MRC1, active compounds read low 0.998 | locus YCL069W, strain vba3, active compounds read low 1 | locus YCR088W, strain abp1, active compounds read low 1.01 | locus YDL005C, strain med2, active compounds read low 0.993 | locus YDL040C, strain nat1, active compounds read low 0.996 | locus YDR001C, strain nth1, active compounds read low 1.02 | locus YDR069C, strain doa4, active compounds read low 0.978 | locus YDR137W, strain rgp1, active compounds read low 0.984 | locus YDR159W, strain sac3, active compounds read low 0.985 | locus YDR195W, strain ref2 0.974 | locus YDR297W, strain sur2, active compounds read low 1 | locus YDR334W, strain swr1, active compounds read low 1.01 | locus YDR335W, strain msn5, active compounds read low 1 | locus YDR392W, strain spt3, active compounds read low 0.801 | locus YEL003W, strain gim4, active compounds read low 1.01 | locus YEL037C, strain rad23, active compounds read low 1.01 | locus YEL061C, strain CIN8 (second series), active compounds read low 1.01 | locus YER002W, strain NOP16, active compounds read low 1.01 | locus YER015W, strain faa2, active compounds read low 0.998 | locus YER016W, strain bim1, active compounds read low 0.996 | locus YER111C, strain swi4, active compounds read low 1 | locus YER155C, strain BEM2 (second series), active compounds read low 1 | locus YFR010W, strain ubp6, active compounds read low 1.02 | locus YGL167C, strain pmr1, active compounds read low 0.991 | locus YGL173C, strain kem1, active compounds read low 1 | locus YGL227W, strain vid30, active compounds read low 1 | locus YGL240W, strain doc1, active compounds read low 0.978 | locus YGL253W, strain hxk2, active compounds read low 1.01 | locus YHR013C, strain ard1, active compounds read low 0.929 | locus YHR027C, strain rpn1, active compounds read low 1 | [1] 1.06 | [2] 1 | locus YHR142W, strain chs7, active compounds read low 1.02 | locus YJL092W, strain hpr5, active compounds read low 1.04 | locus YJL095W, strain BCK1 (second series), active compounds read low 0.995 | [3] 1 | locus YJL115W, strain asf1, active compounds read low 0.998 | locus YJL129C, strain trk1, active compounds read low 1.02 | locus YJL154C, strain vps35, active compounds read low 1 | locus YJL164C, strain tpk1, active compounds read low 0.986 | locus YJL166W, strain qcr8, active compounds read low 0.987 | locus YJL187C, strain SWE1, active compounds read low 0.996 | [4] 0.959 | locus YJR075W, strain HOC1, active compounds read low 0.978 | locus YKL160W, strain elf1, active compounds read low 0.986 | locus YKR026C, strain gcn3, active compounds read low 1.01 | locus YKR091W, strain srl3, active compounds read low 0.995 | locus YLL001W, strain dnm1, active compounds read low 0.983 | locus YLL026W, active compounds read low 0.987 | locus YLL041C, strain sdh2, active compounds read low 0.999 | locus YLR027C, strain aat2, active compounds read low 0.999 | [5] 1.04 | locus YLR221C, strain rsa3, active compounds read low 0.995 | locus YLR258W, strain gsy2, active compounds read low 0.977 | locus YLR262C, strain YPT6 (second series), active compounds read low 0.958 | locus YLR320W, strain mms22, active compounds read low 0.974 | locus YLR342W, strain FKS1, active compounds read low 1 | locus YLR357W, strain rsc2, active compounds read low 1.02 | locus YLR370C, strain arc18, active compounds read low 1.01 | locus YLR384C, strain iki3, active compounds read low 0.978 | locus YML120C, strain ndi1, active compounds read low 1 | locus YMR058W, strain fet3, active compounds read low 1 | locus YMR125W, strain sto1, active compounds read low 0.998 | locus YMR129W, active compounds read low 1.02 | locus YMR205C, strain PFK2, active compounds read low 0.994 | locus YMR231W, strain pep5, active compounds read low 0.992 | locus YNL071W, strain lat1, active compounds read low 0.999 | locus YNL128W, strain TEP1, active compounds read low 0.979 | locus YNL153C, strain GIM3, active compounds read low 0.996 | locus YNL175C, strain NOP13, active compounds read low 1.01 | [6] 0.96 | locus YNL197C, strain WHI3, active compounds read low 0.96 | locus YNL209W, strain ssb2, active compounds read low 0.986 | locus YNL224C, strain SQS1, active compounds read low 0.996 | locus YNL248C, strain rpa49, active compounds read low 1 | locus YNL322C, strain KRE1 (second series), active compounds read low 0.99 | locus YNR049C, strain mso1, active compounds read low 1.01 | locus YOR001W, strain rrp6, active compounds read low 0.988 | locus YOR070C, strain gyp1, active compounds read low 0.999 | locus YOR080W, strain dia2, active compounds read low 0.987 | locus YOR083W, strain WHI5 (second series), active compounds read low 1.01 | locus YOR083W, strain WHI5, active compounds read low 1.02 | locus YOR106W, strain vam3, active compounds read low 0.997 | [7] 1.01 | locus YOR265W, strain rbl2, active compounds read low 1 | locus YOR270C, strain vph1, active compounds read low 1.03 | locus YOR290C, strain snf2, active compounds read low 0.934 | locus YPL051W, strain arl3, active compounds read low 0.992 | locus YPL078C, strain atp4, active compounds read low 1 | locus YPL106C, strain sse1, active compounds read low 0.999 | locus YPL240C, strain hsp82, active compounds read low 1.01 | locus YPL241C, strain CIN2, active compounds read low 1 | [8] 0.999
